“And” between values parts separate entries of the source, which are not always exact repeats. Equal entries are not always repeated. The source made the active and inactive calls.
What was measured:
[1] = anti-His antibody binders, primary screen, artefact control for SMM control protein annotation, biochemical, small-molecule microarray, 635 nm fluorescence (AID 1128); conditions: anti-His Alexa647 antibody binding, higher = more signal;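 further: score merges feature fluorescence with signal-to-noise for each printed compound spot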
[2] = tested on: Human papillomavirus type 1a E7 protein (residues 1-88); test: HPV1a E7 small-molecule binders, primary screen, biochemical, small-molecule microarray, residues 1-88, 635 nm (AID 1129); conditions: small-molecule microarray binding, fluorescence 635 nm; higher = more signal
[3] = target: Focal adhesion kinase 1 (Homo sapiens) (UniProt Q05397); test: small-molecule microarray binders of FAK, primary screen, biochemical, 635/667 nm fluorescence, BSA, DTT (AID 1130); conditions: PTK2 binding, 635 nm fluorescence, higher = more signal;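 further: composite of spot emission at 667 nm and signal to noise over triplicate slides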
[4] = tested on: Fibrinogen (Alexa647-labelled); test: fibrinogen binders on compound microarrays, profiling panel, artefact control for SMM control-protein annotation, biochemical, small-molecule microarray, 635/667 nm fluorescence (AID 1131); conditions: fibrinogen-A647 binding fluorescence, higher = more signal;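 further: z-score merges 667 nm fluorescence with per-spot signal-to-noise over triplicate slides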
[5] = target: Follistatin (Homo sapiens) (UniProt P19883); test: follistatin binders on small-molecule microarrays, primary screen, biochemical, small-molecule microarray, 635/667 nm fluorescence (AID 1132); conditions: FST binding, 635 nm fluorescence, higher = more signal
[6] = target: Fibroblast growth factor 2 (Homo sapiens) (UniProt P09038); test: FGF2 binders on small-molecule microarrays, primary screen, biochemical, small-molecule microarray, 635/667 nm fluorescence (AID 1133); conditions: small-molecule microarray binding, FGF2, fluorescence 635/667; higher = more signal
[7] = mitochondrial membrane potential change in A549 cells, profiling panel, cell-based, JC-1 fluorescence, basal, 24 h, 100 nL (AID 1138); conditions: higher = more signal;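 further: A549 lung adenocarcinoma cells under basal conditions with no added stimulus; test concentration not given here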
Lefty1 = Lefty1 binders on small-molecule microarrays, primary screen, biochemical, small-molecule microarray, 635/667 nm fluorescence (AID 1139); conditions: small-molecule microarray binding, fluorescence 635/667; higher = more signal
[8] = tested on: wheat germ agglutinin (Triticum aestivum), Alexa647-labelled; test: wheat germ agglutinin binders on compound microarrays, profiling panel, artefact control for SMM control-protein annotation, biochemical, small-molecule microarray, 635/667 nm fluorescence (AID 1140); conditions: WGA-A647 binding, 635 nm fluorescence, higher = more signal;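 further: score merges 667 nm feature emission with signal to noise over triplicate slides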
[9] = target: Luciferin 4-monooxygenase (Photinus pyralis) (UniProt P08659); test: firefly luciferase enzyme inhibitors, primary screen, biochemical, luminescence, purified enzyme, 2006 set (AID 1141); conditions: SteadyGlo luminescence, 30 min, higher = more signal, called active from +8 up or from −8 down;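 further: cell-free assay with purified firefly luciferase at 100 ng per well in PBS; test concentration not given here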
Chain of Luciferin 4-monooxygenase (Photinus pyralis) (P08659 whole entry, looked up): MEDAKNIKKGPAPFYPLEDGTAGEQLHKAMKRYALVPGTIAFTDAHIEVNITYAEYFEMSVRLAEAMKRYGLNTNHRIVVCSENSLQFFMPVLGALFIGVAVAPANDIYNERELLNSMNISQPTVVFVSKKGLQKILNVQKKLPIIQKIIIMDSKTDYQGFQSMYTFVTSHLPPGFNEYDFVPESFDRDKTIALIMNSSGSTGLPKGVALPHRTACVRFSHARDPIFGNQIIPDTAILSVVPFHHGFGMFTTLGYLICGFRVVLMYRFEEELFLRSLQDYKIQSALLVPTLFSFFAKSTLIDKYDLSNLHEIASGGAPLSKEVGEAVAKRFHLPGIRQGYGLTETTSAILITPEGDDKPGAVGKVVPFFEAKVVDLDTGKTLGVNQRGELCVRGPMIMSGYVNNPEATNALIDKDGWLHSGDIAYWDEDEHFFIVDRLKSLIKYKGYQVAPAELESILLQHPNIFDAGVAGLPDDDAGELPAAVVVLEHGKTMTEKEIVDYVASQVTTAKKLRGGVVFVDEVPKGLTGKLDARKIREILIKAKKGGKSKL

Chain of Fibroblast growth factor 2 (Homo sapiens) (P09038 whole entry, looked up): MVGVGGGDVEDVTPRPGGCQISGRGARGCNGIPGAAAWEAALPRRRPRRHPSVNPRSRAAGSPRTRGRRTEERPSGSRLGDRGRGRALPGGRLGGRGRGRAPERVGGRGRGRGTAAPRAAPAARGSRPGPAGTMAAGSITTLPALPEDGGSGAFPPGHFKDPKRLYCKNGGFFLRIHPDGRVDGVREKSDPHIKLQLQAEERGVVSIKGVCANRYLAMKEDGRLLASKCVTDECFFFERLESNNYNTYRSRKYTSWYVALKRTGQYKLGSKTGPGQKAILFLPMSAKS
Chain of Focal adhesion kinase 1 (Homo sapiens) (Q05397 whole entry, looked up): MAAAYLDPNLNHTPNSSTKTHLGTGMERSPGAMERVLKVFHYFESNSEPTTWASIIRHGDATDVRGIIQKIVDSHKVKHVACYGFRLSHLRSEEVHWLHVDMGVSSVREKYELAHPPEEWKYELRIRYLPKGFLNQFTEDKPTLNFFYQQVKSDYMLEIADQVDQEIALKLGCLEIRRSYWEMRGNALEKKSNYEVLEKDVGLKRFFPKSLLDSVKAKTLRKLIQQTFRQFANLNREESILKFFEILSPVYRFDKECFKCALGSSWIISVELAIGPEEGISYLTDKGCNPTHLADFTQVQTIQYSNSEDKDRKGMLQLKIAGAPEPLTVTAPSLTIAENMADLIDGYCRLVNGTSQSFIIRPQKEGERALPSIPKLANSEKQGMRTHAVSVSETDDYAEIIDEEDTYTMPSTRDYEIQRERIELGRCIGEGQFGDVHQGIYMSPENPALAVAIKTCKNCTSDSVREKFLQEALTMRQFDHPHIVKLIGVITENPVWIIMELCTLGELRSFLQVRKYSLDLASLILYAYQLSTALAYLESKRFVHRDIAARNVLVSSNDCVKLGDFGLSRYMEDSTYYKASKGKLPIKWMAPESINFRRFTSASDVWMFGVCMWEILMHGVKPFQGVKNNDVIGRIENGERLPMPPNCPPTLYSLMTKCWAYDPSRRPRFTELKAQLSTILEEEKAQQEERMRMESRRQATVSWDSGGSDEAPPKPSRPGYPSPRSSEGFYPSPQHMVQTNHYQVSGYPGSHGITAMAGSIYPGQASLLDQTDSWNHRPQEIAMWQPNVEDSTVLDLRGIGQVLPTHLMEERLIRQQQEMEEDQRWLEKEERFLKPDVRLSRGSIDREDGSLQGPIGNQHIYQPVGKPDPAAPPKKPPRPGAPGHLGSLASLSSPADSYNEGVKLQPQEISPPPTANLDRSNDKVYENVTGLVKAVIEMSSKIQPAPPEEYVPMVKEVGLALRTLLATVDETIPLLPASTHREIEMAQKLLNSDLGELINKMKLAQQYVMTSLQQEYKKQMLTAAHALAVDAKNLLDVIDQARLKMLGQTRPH
Chain of Follistatin (Homo sapiens) (P19883 whole entry, looked up): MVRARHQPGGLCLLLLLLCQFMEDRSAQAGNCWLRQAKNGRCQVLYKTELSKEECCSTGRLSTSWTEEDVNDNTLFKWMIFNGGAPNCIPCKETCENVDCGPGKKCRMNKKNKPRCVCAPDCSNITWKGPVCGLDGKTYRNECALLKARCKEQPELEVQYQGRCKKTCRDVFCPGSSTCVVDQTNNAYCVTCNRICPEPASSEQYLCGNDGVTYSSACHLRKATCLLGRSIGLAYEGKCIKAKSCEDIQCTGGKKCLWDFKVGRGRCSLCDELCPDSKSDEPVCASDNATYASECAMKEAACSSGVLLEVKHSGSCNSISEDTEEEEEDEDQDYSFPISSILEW

| Compound | composite z-score [1] | composite z-score [2] | composite z-score [3] | composite z-score [4] | composite z-score [5] | composite z-score [6] | z-score [7] | composite z-score (Lefty1) | composite z-score [8] | z-score [9] |
| --- | --- | --- | --- | --- | --- | --- | --- | --- | --- | --- |
| C=C[C@H](C)[C@@H](O)c1ccc(OCCO)cc1 | -0.419 and 0.713 | -1.38 and -0.449 | -0.996 and -0.139 | -1.48 and 0.462 | 0.42 and 0.345 | 0.036 and -0.488 | -0.459 and 1.14 | -0.931 and 0.134 | -0.449 and 0.106 | -3.17 (inactive) and -4 (inactive) |
| CC(C)N1CC=CC23O[C@@H]4C=CCCOC(=O)C4[C@H]2C(=O)N(C(C)CO)[C@@H]3C1=O (stereo not given in full) | 0.412 and -0.876 | -0.149 and -1.45 | -0.214 and -0.327 | -0.367 and -0.617 | -1.72 and -1.22 | -1.55 and -0.107 | 0.615 and 0.4 | -0.674 and -1.22 | -0.759 and -1.45 | -0.509 (inactive) and -0.916 (inactive) |
| COC(=O)C1=C(C)N(Cc2ccccc2)[C@]23O[C@](C(=O)OC)(C(=O)N2[C@@H]1c1ccccc1)[C@@H](c1ccccc1)[C@@H]3C(=O)c1ccccc1 | -0.148 and -0.112 | 0.771 and 0.0338 | -0.0865 and -0.11 | 0.502 and -0.435 | -0.0105 and 0.958 | 0.416 and 0.847 | 0.914 and 0.835 | 0.0005 and 0.36 | 0.516 and -0.17 | -0.917 (inactive) and -0.717 (inactive) |
| COC(=O)C1=C(C)N(Cc2ccccc2)C2=C3C(=O)N(c4ccccc4)C(=O)[C@@H]3[C@@](O)(C(=O)OC)C(=O)N2[C@@H]1c1ccccc1 | 0.387 and 0.668 | 0.186 and 1.1 | 0.14 and 0.113 | 0.212 and 0.393 | 0.988 and 0.726 | 1.63 and 0.5 | 0.895 and 1.76 | 0.823 and 0.745 | 0.0882 and 0.764 | -0.471 (inactive) and -1.33 (inactive) |
| Cc1ccc(S(=O)(=O)N[C@H]2COC(=O)[C@@H](Cc3ccccc3)NC(=O)[C@@H](C)COC(=O)CC=C[C@@H]2C)cc1 | -0.619 and 1.81 | -0.95 and -0.164 | -0.282 and 0.116 | -0.747 and -0.0169 | 1.18 and 0.825 | 0.575 and 0.462 | 0.636 and -1.01 | 0.678 and 0.882 | -0.892 and -0.0489 | -0.287 (inactive) and -0.431 (inactive) |
| C=C[C@@H](C)[C@H](O)c1ccc(O)c2ccccc12 | -0.181 and 1.87 | -0.7 and -1.54 | 0.825 and -0.491 | 0.837 and -0.449 | 1.31 and 0.663 | 1.14 and 0.0819 | -0.832 and -0.689 | 0.948 and -0.871 | 0.0825 and -0.52 | 0.546 (inactive) and 0.338 (inactive) |
| COC(=O)CC=C[C@@H](C)[C@@H](CO)NS(=O)(=O)c1ccc(C)cc1 | 0.929 and 0.293 | 0.298 and 0.512 | 0.0223 and -0.111 | -0.223 and 0.225 | 0.523 and 0.791 | 0.646 and 0.574 | -0.145 and 0.884 | 0.648 and 0.88 | -0.22 and 0.117 | 0.0494 (inactive) and -0.803 (inactive) |
| CC(CO)N1C(=O)[C@@H]2C3C(=O)OCCC=C[C@H]3OC23C=CCN(c2ccc(Cl)cc2)C(=O)[C@@H]13 (stereo not given in full) | -1.31 and 1.36 | -1.31 and -0.0543 | 1.69 and 0.156 | -0.697 and 0.363 | -1.49 and 0.33 | -1.73 and -0.68 | 0.931 and 0.848 | -1.49 and 0.213 | -0.0757 and 0.684 | -0.593 (inactive) and -0.731 (inactive) |
